Screening data as filed in PubChem BioAssay.
TGFb inhibitor: blocks TGF-b signaling; actives 1.2% (n = 410,000); HepG2 CAGA-GFP TGF-b/SMAD3 reporter, GFP fluorescence, 18 h; TGF-beta stimulated, 500 pg/mL final; AID 588855; Potency, µM (doses to about 46.1 µM), without a hit: at the top dose activity, negative = inhibition, most hits filed as inhibitors; also: % is scaled to controls: 0 for no effect and ±100 for the full control effect; nearly all actives have a fitted effect of over 65% in size
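TGF-beta reporter screen: HEPG2 CAGA-GFP, 1% FBS, 500 pg/mL TGF-beta final, 18 h; per-cell GFP summed per well; curves fitted and categorized by class.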
ATXN2 expr inh: ATXN2 expression inhibition. HEK-293 ATXN2-luciferase reporter, luminescence, 24 h. Potency, µM (top dose mostly 57 µM), for the others: at the top dose activity change, negative = inhibition, most hits filed as inhibitors. actives 0.72% (n = 360,000); also: % is scaled to controls: 0 for no effect and ±100 for the full control effect; nearly all actives have a fitted effect of over 55% in size
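ATXN2-luciferase reporter cells (luciferase flanked by upstream and downstream ATXN2 gene portions) were treated 24 h at 37 °C with compounds at up to 57 uM. SteadyGlo luminescence gave expression; GF-AFC fluorescence gave viability.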
HepG2 viability: counter-screen for TGF-b inhibitors: cytotoxicity in HepG2 cells | HepG2 CAGA-GFP viability, ATP luminescence, 18 h | Potency, µM (top dose mostly 46.1 µM), inactives show top-dose activity change, negative = cytotoxicity, usual class: cytotoxic | actives 0.76% (n = 410,000) | AID 588856
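CellTiter-Glo luminescence gave cytotoxicity after 18 hours at 37 degrees C. The cells were HepG2 CAGA-GFP in 1% FBS DMEM, stimulated with 500 pg/mL TGF-beta after compound addition. %Activity was normalised to no-cell wells (complete cell-killing) and DMSO (no toxicity), and curves were fitted and classified.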
TDP1 cell CPT: growth inhibition of DT40 Tdp1-/-;hTDP1 cells with camptothecin (screen for TDP1 inhibitors). chicken DT40 Tdp1-/-;hTDP1 cells + 20 nM CPT, ATP luminescence, 48 h. actives 12% (n = 420,000). Potency, µM (top dose mostly 46.2 µM), without a hit: at the top dose activity change, negative = growth inhibition, actives largely listed as inhibitors; also: % is scaled to controls: 0 for no effect and ±100 for the full control effect; nearly all actives have a fitted effect of over 55% in size
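Chicken DT40 Tdp1-/- cells stably complemented with human TDP1 were seeded at 400 cells/well in medium containing 20 nM camptothecin, exposed to pin-transferred compounds, and grown at 37 °C for at least 48 hr. Viability was read as ATP luminescence.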
ATXN viability: cell viability loss in ATXN counter-screen; Potency, µM (titrated, usually from 56.7 µM), actives largely listed as cytotoxic; actives 0.49% (n = 400,000); S2 cells (HEK-293 line with an ATXN2-luciferase reporter) viability, CellTiter-Fluor protease fluorescence, 24 h; also: nearly all actives have a fitted effect of over 40% in size
DT40 TDP1 no CPT: qHTS for Inhibitors of human tyrosyl-DNA phosphodiesterase 1 (TDP1): qHTS in cells in absence of CPT | actives 15% (n = 420,000) | AID 686978, 2013 | DT40 Tdp1-/- hTDP1 cells, no CPT, ATP luminescence, 48 h | Potency, µM (titrated, usually from 46.2 µM), for inactives: at the top dose activity change, negative = growth inhibition, hits mostly inhibitors; also: % is scaled to controls: 0 for no effect and ±100 for the full control effect; nearly all actives have a fitted effect of over 55% in size
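Readout: luminescence from CellTiter-Glo after 30 min in the dark at RT. Cells: DT40 Tdp1-/- with stable hTDP1, 400/well. Exposure: compounds alone, ≥48 hr, 37 °C.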
* marks the source's active call; other numbers are inactive results; i = inactive; ? = inconclusive; nt = no result shown. Compounds with a hit are over-represented: about 17% of the library has one in this group of screens. Calls follow the shape of the dose curve; as a rule, active = well fitted curve in the direction sought with a large enough effect; inconclusive = small, poorly fitted or top-dose-only effect, or another doubt; inactive = no such curve, though single readings can be large; an effect the other way counts as inactive or inconclusive. Potency is read from the fitted curve at half-maximal effect.

SMILES	TGFb inhibitor	ATXN2 expr inh	HepG2 viability	TDP1 cell CPT	ATXN viability	DT40 TDP1 no CPT
COc1ccc(N2CCN(C(=O)COC(=O)c3cccc(S(=O)(=O)Nc4cccc(C)c4)c3)CC2)cc1	?	?	-20%	16µM*	i	?
OCCNCc1cc(Br)ccc1OCc1ccccc1Cl	?	-27%	-52%	21µM*	i	21µM*
COc1ccc2c(c1OC)C(C1c3c(cc4c(c3OC)OCO4)CCN1C)OC2=O (stereo unspecified)	-3%	3%	-1%	?	i	?
CC(C)(C)[C@H]1C=C(C(N)=O)O[C@@H](OCCCCO)C1	15%	-2%	-4%	-22%	i	-26%
CN1CCN(CCCNC(=O)c2cnn(-c3ccc(F)cc3)c2-n2cccc2)CC1	10%	4%	-9%	nt	i	nt
Cc1ccc(C2C(=O)N(C3CCCCCC3)CC(=O)N2C(C)C)cc1 (stereo unspecified)	?	nt	-16%	?	nt	26µM*
COc1ccc(NC(=O)Nc2cccc3c2O[C@H](CN(C)S(C)(=O)=O)[C@@H](C)CN([C@H](C)CO)C3=O)cc1	-14%	13%	-27%	-24%	i	-3%
Cc1ccc(CNS(=O)(=O)/C=C/c2ccc3c(c2)OCO3)cc1	-3%	6%	3%	-6%	i	?
CC(C)CN(C(=O)COC(=O)CSc1ccccc1)c1c(N)n(Cc2ccccc2)c(=O)[nH]c1=O	-13%	-7%	-8%	-29%	i	-22%
OC(c1ccc(F)c(F)c1)c1nc(-c2cccc(C(F)(F)F)c2)cs1 (stereo unspecified)	?	-24%	20µM*	16µM*	?	?
O=c1[nH]c(=S)[nH]c2nccnc12	-5%	2%	-3%	-3%	i	-16%
O=c1c(-c2cccs2)nc2cnc(Oc3cccc(Cl)c3)nc2n1C1CC1	nt	nt	nt	-1%	nt	-17%
CCC(Sc1nc2ccncc2[nH]1)C(=O)Nc1cc(Cl)ccc1C (stereo unspecified)	?	?	-22%	29µM*	?	18µM*
Nc1ncnc2c(C3OC(CO)C(O)C3O)c[nH]c12 (stereo unspecified)	-3%	?	3.2µM*	0.16µM*	nt	0.15µM*
Cc1nn(CC(=O)NCc2ccc(OC(C)C)cc2)c(=O)c2c(C)n(-c3ccc(Cl)cc3)nc12	-1%	nt	1%	?	nt	?
N#Cc1cccc(-c2nc(N3CCNCC3)c3ccccc3n2)c1	nt	nt	nt	?	nt	18µM*
CC(=O)N1CCc2c(sc3nc(SCC(C)C)n(-c4ccc(C)c(Cl)c4)c(=O)c23)C1	?	?	11µM*	23µM*	nt	?
O=C(/C=C/c1ccc(OC2CSC2)cc1)c1ccc(Cl)cc1	0%	-4%	15%	?	i	?
Cc1nc2ccc([N+](=O)[O-])cc2c(=O)n1Cc1ccc(Br)cc1	17%	-7%	-2%	?	i	?
CC(=O)Nc1cccc(C(=O)Nc2ccc(S(=O)(=O)N3CCCCC3)cc2)c1	8%	7%	-3%	?	i	15µM*
Cc1ccccc1NC(=O)Nc1nnc(N(C)Cc2ccccc2)s1	-16%	nt	-23%	?	nt	16µM*
O=c1c2nccnc2[nH]c(=S)n1Cc1ccccc1Cl	-4%	nt	-19%	0%	nt	4%
